In PubChem BioAssay AID2316 (Broad Institute, 2010):
Fewer than 10 of roughly 29,000 compounds were called active. How the calls were made is not given here. A selection follows.

Test: activators reversing PD-1 mediated T-cell inhibition, primary screen, luminescence, primary human CD4 T cells, PD-L1 beads (AID 2316);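 further: 0% = median vehicle wells and 100% = positive control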
Conditions: CellTiter-Glo 96 h, stronger effect = higher value

Structure (SMILES) | activation
COc1ccc(NC(=O)Nc2cccc3c2O[C@H](CN(C)C(=O)Nc2ccc(F)cc2)[C@@H](C)CN([C@@H](C)CO)C3=O)cc1 | 1.83% (inactive)
COc1ccc(NC(=O)N(C)C[C@@H]2OCCCC[C@@H](C)Oc3ccc(NC(=O)NC4CCCCC4)cc3C(=O)N([C@H](C)CO)C[C@@H]2C)cc1 | 0.764% (inactive)
CCOc1ccc(NC(=O)CSc2nccc(C)n2)cc1 | 1.48% (inactive)
Cc1ccc(C)c(NC(=O)CSc2nc(C)nc3sc(C)c(C)c23)c1 | 0.586% (inactive)
CC(C)(C)c1ccc(S(=O)(=O)NCC(=O)Nc2ccc(F)cc2)cc1 | -2.51% (inactive)
COC(=O)c1c(NC(=O)COc2ccc(C(C)C)c(C)c2)sc2c1CCC2 | 0.596% (inactive)
O=S(=O)(c1ccccc1)c1nc(-c2ccccc2F)oc1NCc1cccnc1 | -0.501% (inactive)
COc1ccccc1N(CC(=O)Nc1ccc(C(F)(F)F)cc1)S(C)(=O)=O | 0.0709% (inactive)
C[C@@H]1CN([C@H](C)CO)C(=O)c2cccc(NC(=O)c3ccncc3)c2O[C@@H]1CN(C)C | 0.1% (inactive)
Cc1ccc(S(=O)(=O)Nc2ccc3c(c2)CC(=O)N([C@H](C)CO)C[C@@H](C)[C@H](CN(C)S(=O)(=O)c2c(C)noc2C)O3)cc1 | 0.836% (inactive)
O=C(NCc1ccccn1)C(=O)Nc1cccc(Cl)c1Cl | 2.26% (inactive)
COC1OC(O)C(O)C12CC[C@@]1(O2)[C@H](C)C[C@H]2OC(=O)[C@@]3(C)CCC[C@]1(C)C23 (stereo partly drawn) | 0.449% (inactive)
Cc1ccc(S(=O)(=O)CCC(=O)Nc2ccc(Cl)cc2)cc1 | 0.811% (inactive)
Cc1ccc(C(=O)O)cc1S(=O)(=O)NCC1CCCO1 (stereo not drawn) | -0.751% (inactive)
COc1ccc(NC(=O)Nc2ccc3c(c2)CC(=O)N([C@@H](C)CO)C[C@H](C)[C@H](CN(C)C(=O)Nc2ccc4c(c2)OCO4)O3)cc1 | 0.0102% (inactive)
COc1ccc2nc3c(nc2c1)C(=O)c1ccccc1C3=O | 0.69% (inactive)
C[C@H](CO)N1C[C@H](C)[C@@H](CN(C)Cc2ccccc2)Oc2c(NC(=O)CCCCCC(=O)Nc3ccccc3N)cccc2C1=O | -2.46% (inactive)
Cc1ccc(S(=O)(=O)N(C)C[C@H]2Oc3ccc(NC(=O)Cc4cn(C)c5ccccc45)cc3CC(=O)N([C@@H](C)CO)C[C@H]2C)cc1 | -0.47% (inactive)
C/C=C(/C)C(=O)O[C@H]1CC(C)(C)C[C@H]2C3=CCC4[C@@]5(C)CC[C@H](O[C@@H]6O[C@H](C(=O)O)[C@@H](O[C@@H]7O[C@H](CO)[C@H](O)[C@H](O)[C@H]7O[C@@H]7O[C@H](CO)[C@@H](O)[C@H](O)[C@H]7O)[C@H](O)[C@H]6O[C@@H]6O[C@@H](C)[C@H](O)[C@@H](O)[C@H]6O)C(C)(C)C5CC[C@@]4(C)[C@]3(C)[C@@H](OC(C)=O)[C@@H](O)[C@@]12COC(C)=O (stereo partly drawn) | -14.9% (inactive)
C[C@@H]1CCCCO[C@H](CN(C)Cc2ccncc2)[C@@H](C)CN([C@H](C)CO)C(=O)c2cc(NC(=O)CCCN(C)C)ccc2O1 | 0.961% (inactive)
Cc1cc(C)c(C(=O)CSc2nc(C)cc(=O)[nH]2)c(C)c1 | 1.17% (inactive)

Structure (SMILES) | activation
CS(=O)(=O)N(CC(=O)N1CCOCC1)c1ccc2c3c(cccc13)CC2 | 0.857% (inactive)
COc1cc(C2OC(c3cc(OC)c(OC)c(OC)c3)C(C)C2C)cc(OC)c1OC (stereo not drawn) | 0.69% (inactive)
Cc1noc(C)c1NC(=O)N(C)C[C@H]1Oc2ccc(NS(=O)(=O)c3ccc(F)cc3)cc2C(=O)N([C@@H](C)CO)C[C@H]1C | 2.2% (inactive)
COc1ccc(NC(=O)N(C)C[C@H]2Oc3c(NC(=O)Nc4cccc5ccccc45)cccc3C(=O)N([C@@H](C)CO)C[C@H]2C)cc1 | 0.624% (inactive)
CC(=O)Oc1ccc2occ(C(=O)c3cc4ccccc4o3)c2c1 | -0.284% (inactive)
CS(=O)(=O)N(CC(=O)Nc1cc(C(F)(F)F)ccc1Cl)c1ccc(Br)cc1 | -0.295% (inactive)
C[C@H]1CN([C@@H](C)CO)C(=O)c2cccc(NC(=O)C3CCOCC3)c2O[C@@H]1CN(C)C | 0.0381% (inactive)
C[C@@H]1CN([C@@H](C)CO)C(=O)Cc2cc(NC(=O)CCCCCC(=O)Nc3ccccc3N)ccc2O[C@@H]1CN(C)C(=O)NC1CCCCC1 | 0.434% (inactive)
C[C@@H]1CN([C@H](C)CO)C(=O)c2cc(NC(=O)Nc3ccc4c(c3)OCO4)ccc2O[C@H]1CN(C)C(=O)Nc1ccccc1 | 0.77% (inactive)
Cn1nc(C(=O)O)c2ccccc2c1=O | -0.137% (inactive)
COc1ccc(S(=O)(=O)N(C)CC(=O)Nc2cccc(C(F)(F)F)c2)cc1OC | -1.43% (inactive)
CCCCCC(O)c1cccc(OCc2ccc3ccccc3n2)c1 (stereo not drawn) | 5.54% (inactive)
C[C@H]1CN([C@@H](C)CO)C(=O)c2cccc(NC(=O)c3ccncc3)c2O[C@H]1CN(C)C | 2.81% (inactive)
O=C(O)C1CC=CCC1C(=O)Nc1ccc(C(=O)N2CCCCC2)c(Cl)c1 (stereo not drawn) | 2.23% (inactive)
Cc1ccc(S(=O)(=O)N(C)C[C@@H]2Oc3c(NC(=O)C4CCCCC4)cccc3C(=O)N([C@H](C)CO)C[C@H]2C)cc1 | 1.48% (inactive)
Cc1ccc(S(=O)(=O)Nc2ccc3c(c2)C(=O)N([C@H](C)CO)C[C@H](C)[C@@H](CN(C)S(=O)(=O)c2cccs2)O3)cc1 | -1.04% (inactive)
CC(C)CSc1nnc(CSCc2nc(-c3ccc(Cl)cc3)cs2)n1C | 1.7% (inactive)
CS(=O)(=O)N(CC(=O)Nc1ccc(F)c(Cl)c1)C1CCCCC1 | 0.469% (inactive)
CC(C)NC(=O)N(C)C[C@@H]1Oc2ccc(NS(=O)(=O)c3ccccc3)cc2C(=O)N([C@@H](C)CO)C[C@H]1C | 1.49% (inactive)
C[C@H]1CN([C@@H](C)CO)C(=O)Cc2cc(NC(=O)CCCCCC(=O)Nc3ccccc3N)ccc2O[C@H]1CN(C)C(=O)Nc1ccc(F)cc1 | 0.894% (inactive)
Cc1noc(C)c1S(=O)(=O)N(C)C[C@@H]1Oc2c(NS(=O)(=O)c3cn(C)cn3)cccc2C(=O)N([C@H](C)CO)C[C@@H]1C | 1.65% (inactive)

Structure (SMILES) | activation
O=c1c2ccccc2nc(SCc2ccc(F)cc2)n1-c1ccccc1 | -10.1% (inactive)
COC(=O)c1ccc(C(=O)OC)c(NC(=O)COc2ccc(C)cc2)c1 | -5.39% (inactive)
O=C(Nc1ccc(C23CC4CC(CC(C4)C2)C3)cc1)c1cccs1 | 0.396% (inactive)
C/C=C1\C2C=C(C)CC1(N)c1ccc(=O)[nH]c1C2 (stereo not drawn) | 0.91% (inactive)
COc1cccc2cc(C(=O)Nc3sc4c(c3C(N)=O)CCCCC4)c(=O)oc12 | 3.77% (inactive)
COc1ccc(S(=O)(=O)Nc2ccc3c(c2)C(=O)N([C@H](C)CO)C[C@@H](C)[C@H](CN(C)S(=O)(=O)c2ccc(C)cc2)O3)cc1 | 0.261% (inactive)
COc1ccc(Oc2ccc(NC(=O)CCC(=O)O)cc2)cc1 | 0.302% (inactive)
C[C@@H]1CN([C@H](C)CO)C(=O)Cc2cc(NC(=O)Cc3ccccc3)ccc2O[C@@H]1CN(C)Cc1ccccc1 | 1.25% (inactive)
O=C(CN1CCOCC1)Nc1sc2c(c1C(=O)Nc1ccc(Br)cc1)CCC2 | -2.1% (inactive)
C[C@@H]1CN([C@@H](C)CO)C(=O)c2cc(NS(=O)(=O)c3ccc(Cl)cc3)ccc2O[C@H]1CN(C)S(=O)(=O)c1cn(C)cn1 | -1.79% (inactive)
COc1cc(C=Nc2ccc(Cl)cc2)ccc1OC(=O)/C=C/c1cccs1 | -0.177% (inactive)
CCO/C([O-])=N\c1c[n+](N2CCOCC2)no1 | 0.71% (inactive)
C[C@@H]1CN([C@H](C)CO)C(=O)c2cc(NC(=O)Cc3ccccc3)ccc2O[C@@H]1CN(C)CC1CCCCC1 | -0.76% (inactive)
C[C@@H]1CCCCO[C@@H](CN(C)C(=O)NC2CCCCC2)[C@@H](C)CN([C@H](C)CO)C(=O)c2cc(NC(=O)CCCCCC(=O)Nc3ccccc3N)ccc2O1 | 0.709% (inactive)
Cc1ccc(-n2c(C)nc3sc4c(c3c2=O)CCC4)cc1 | -4.12% (inactive)
CC(=O)c1cccc(NC(=O)CN(c2ccc(F)c(Cl)c2)S(C)(=O)=O)c1 | 2.89% (inactive)
C[C@@H]1CN([C@H](C)CO)C(=O)Cc2cc(NC(=O)C3CCCCC3)ccc2O[C@@H]1CN(C)Cc1ccc(C(F)(F)F)cc1 | -3.12% (inactive)
CC1=Nn2c(Cn3nnc4ccccc43)nnc2SC1 | 0.665% (inactive)
CC(=O)c1cccc(NC(=O)CN(C2CCCCC2)S(=O)(=O)c2ccccc2)c1 | -2.41% (inactive)
CC(C)NC(=O)Nc1ccc2c(c1)C(=O)N([C@@H](C)CO)C[C@H](C)[C@@H](CN(C)C)O2 | 0.0718% (inactive)
CCCOC(=O)C1=C(C)N(CC)C(=O)NC1c1ccccc1Cl (stereo not drawn) | -0.396% (inactive)
